The full data set covers some 7,900 targets. This sample favours those with a hit. About 0.6% of all pairs of compound and target were hits.
Experiments:
Test in all cases: log2 fold change, soluble protein after heating vs DMSO (PISA); higher = thermal stabilisation; K562 cells, 10 uM, 30 min; active = over 0.2 and 3.5 SD of the protein, either way, in both replicates (recomputed)
[1] = compound: CC[C@@H]1C(=O)N(C)c2cnc(Nc3ccc(C(=O)NC4CCN(C)CC4)cc3OC)nc2N1C1CCCC1
Method in brief: (§1)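 Quantification of soluble protein used TMTpro 16plex LC-MS/MS, with channel sums equalised. Samples were the supernatant after 21,000xg for 90 min of pooled aliquots from K562 cells (2×10^6 cells/mL) treated with 10 μM compound for 30 min, heated for 3 min over 48°C-58°C, and extracted in PBS with 0.5% NP-40 at 4°C. Values, from duplicates, describe thermal stability against control samples on a log2 fold-change scale.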

volasertib = compound: CC[C@@H]1C(=O)N(C)c2cnc(Nc3ccc(C(=O)N[C@H]4CC[C@H](N5CCN(CC6CC6)CC5)CC4)cc3OC)nc2N1C(C)C [volasertib]
Method in brief: as §1

[2] = compound: CC[C@H](C)N1C=C(C2=C(C=C(C=C21)C3=CN=C(C=C3)N4CCNCC4)C(=O)NCC5=C(C=C(NC5=O)C)C)C
Method in brief: as §1

epoxomicin = compound: CC[C@H](C)[C@@H](C(=O)N[C@@H]([C@@H](C)O)C(=O)N[C@@H](CC(C)C)C(=O)[C@]1(CO1)C)NC(=O)[C@H]([C@@H](C)CC)N(C)C(=O)C [epoxomicin]
Method in brief: as §1

[3] = compound: CCn1c(C(=O)N(C2CC2)C2CC2)cc2c3c(ncn3C)c(Nc3cc(C)n(C)n3)nc21
Method in brief: as §1

[4] = compound: CCn1cc(-c2ccnc3[nH]c(-c4cccc(CN(C)C)c4)cc23)c(-c2ccc(NC(=O)N(C)C)cc2)n1
Method in brief: as §1

[5] = compound: CN(C)CC(=O)Nc1ccc2[nH]c(=O)c3ccccc3c2c1
Method in brief: as §1

rosiglitazone = compound: CN(CCOC1=CC=C(C=C1)C[C@H]2C(=O)NC(=O)S2)C3=CC=CC=N3 (racemic) [rosiglitazone]
Method in brief: as §1

[6] = compound: CN1C2=C(C3=C1C(=O)N(N=C3)CC4=CC(=CC=C4)N)SC(=C2)S(=O)C
Method in brief: as §1

[7] = compound: CN1CCC(CNc2ccc3ncc(-c4cccc(OC(F)(F)F)c4)n3n2)CC1
Method in brief: as §1

saracatinib = compound: CN1CCN(CCOc2cc(OC3CCOCC3)c3c(Nc4c(Cl)ccc5c4OCO5)ncnc3c2)CC1 [saracatinib]
Method in brief: as §1

sotrastaurin = compound: CN1CCN(c2nc(C3=C(c4c[nH]c5ccccc45)C(=O)NC3=O)c3ccccc3n2)CC1 [sotrastaurin]
Method in brief: as §1

alvocidib = compound: CN1CC[C@H](c2c(O)cc(O)c3c(=O)cc(-c4ccccc4Cl)oc23)[C@H](O)C1 [alvocidib]
Method in brief: as §1

Tubastatin A = compound: CN1CCc2c(c3ccccc3n2Cc2ccc(C(=O)NO)cc2)C1 [Tubastatin A]
Method in brief: as §1

[8] = compound: CNC(=O)C1=CC=CC=C1NC2=NC(=NC=C2Cl)NC3=C(C=C(C=C3)N4CCOCC4)OC
Method in brief: as §1

defactinib = compound: CNC(=O)c1ccc(Nc2ncc(C(F)(F)F)c(NCc3nccnc3N(C)S(C)(=O)=O)n2)cc1 [defactinib]
Method in brief: as §1

rucaparib = compound: CNCc1ccc(-c2[nH]c3cc(F)cc4c3c2CCNC4=O)cc1 [rucaparib]
Method in brief: as §1

[9] = compound: CNc1nc(-c2ccc3c(N)n[nH]c3c2)cc(N2C[C@@H](C(=O)NC3CCCCC3)CC[C@H]2C)n1
Method in brief: as §1

encorafenib = compound: COC(=O)N[C@@H](C)CNc1nccc(-c2cn(C(C)C)nc2-c2cc(Cl)cc(NS(C)(=O)=O)c2F)n1 [encorafenib]
Method in brief: as §1

[10] = compound: COC(=O)[C@H](CCSC)NC(=O)C1=C(C=C(C=C1)NC[C@H](CS)N)C2=CC=CC=C2
Method in brief: as §1

Measured: log2 fold change

DLD (UniProt P09622)
Sequence of UniProt P09622 (P09622 whole entry, looked up): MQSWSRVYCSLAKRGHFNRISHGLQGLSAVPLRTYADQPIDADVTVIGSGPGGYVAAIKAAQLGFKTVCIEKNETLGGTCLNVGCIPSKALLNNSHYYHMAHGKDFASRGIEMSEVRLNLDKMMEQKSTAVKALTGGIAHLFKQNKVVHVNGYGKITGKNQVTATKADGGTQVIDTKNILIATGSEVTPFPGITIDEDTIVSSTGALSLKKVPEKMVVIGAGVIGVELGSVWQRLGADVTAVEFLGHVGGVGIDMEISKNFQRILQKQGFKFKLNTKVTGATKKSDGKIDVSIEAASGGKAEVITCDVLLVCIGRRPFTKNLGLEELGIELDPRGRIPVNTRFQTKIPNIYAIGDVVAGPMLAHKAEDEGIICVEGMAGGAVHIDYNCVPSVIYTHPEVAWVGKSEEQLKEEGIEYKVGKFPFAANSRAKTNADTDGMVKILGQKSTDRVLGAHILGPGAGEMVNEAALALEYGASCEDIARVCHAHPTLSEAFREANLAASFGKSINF
inactive: [1] 0.043 | volasertib 0.143 | [2] -0.028 | epoxomicin -0.015 | [3] 0.049 | [4] -0.007 | [5] -0.012 | rosiglitazone -0.008 | [6] -0.035 | [7] -0.118 | saracatinib 0.055 | sotrastaurin 0.015 | alvocidib 0.026 | Tubastatin A -0.029 | [8] 0.008 | defactinib 0.01 | rucaparib -0.041 | [9] -0.023 | encorafenib -0.011 | [10] 0.047

EEA1 (UniProt Q15075)
Sequence of UniProt Q15075 (Q15075 whole entry, looked up): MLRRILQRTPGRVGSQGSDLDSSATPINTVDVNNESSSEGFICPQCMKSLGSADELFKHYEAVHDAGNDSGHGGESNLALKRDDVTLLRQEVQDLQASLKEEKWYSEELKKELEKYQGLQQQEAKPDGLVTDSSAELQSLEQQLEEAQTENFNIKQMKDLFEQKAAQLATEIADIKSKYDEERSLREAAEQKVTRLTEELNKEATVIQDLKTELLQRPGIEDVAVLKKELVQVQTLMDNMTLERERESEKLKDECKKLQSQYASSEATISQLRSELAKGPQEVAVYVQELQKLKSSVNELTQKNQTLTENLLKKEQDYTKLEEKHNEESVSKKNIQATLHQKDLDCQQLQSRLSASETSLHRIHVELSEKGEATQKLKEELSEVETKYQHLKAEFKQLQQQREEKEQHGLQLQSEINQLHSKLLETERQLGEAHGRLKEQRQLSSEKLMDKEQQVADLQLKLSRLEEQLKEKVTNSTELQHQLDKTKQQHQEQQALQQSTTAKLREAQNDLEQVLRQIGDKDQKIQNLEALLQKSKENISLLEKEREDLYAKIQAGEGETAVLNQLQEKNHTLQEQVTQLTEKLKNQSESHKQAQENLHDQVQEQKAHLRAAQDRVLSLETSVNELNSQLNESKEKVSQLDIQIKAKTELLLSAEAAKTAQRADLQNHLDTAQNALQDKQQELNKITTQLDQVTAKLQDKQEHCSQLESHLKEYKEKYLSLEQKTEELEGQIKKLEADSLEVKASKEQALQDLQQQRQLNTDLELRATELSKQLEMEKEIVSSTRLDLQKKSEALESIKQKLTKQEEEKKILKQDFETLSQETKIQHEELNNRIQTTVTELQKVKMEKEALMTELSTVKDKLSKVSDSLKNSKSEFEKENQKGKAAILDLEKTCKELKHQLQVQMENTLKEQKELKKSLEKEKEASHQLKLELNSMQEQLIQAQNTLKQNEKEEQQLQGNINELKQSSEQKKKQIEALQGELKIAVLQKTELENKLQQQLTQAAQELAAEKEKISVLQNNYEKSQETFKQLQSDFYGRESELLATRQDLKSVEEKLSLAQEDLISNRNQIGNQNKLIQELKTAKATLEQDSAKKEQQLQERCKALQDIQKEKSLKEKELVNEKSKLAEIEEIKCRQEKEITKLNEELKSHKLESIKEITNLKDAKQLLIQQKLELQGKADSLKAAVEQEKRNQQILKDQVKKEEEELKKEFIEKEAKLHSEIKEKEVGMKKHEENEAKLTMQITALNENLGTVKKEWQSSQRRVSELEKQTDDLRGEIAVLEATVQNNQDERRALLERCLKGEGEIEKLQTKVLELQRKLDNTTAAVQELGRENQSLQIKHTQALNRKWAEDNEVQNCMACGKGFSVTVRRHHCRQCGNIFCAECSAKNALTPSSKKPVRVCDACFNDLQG
inactive: [1] 0.036 | volasertib 0.031 | [2] -0.024 | epoxomicin 0.017 | [3] -0.002 | [4] 0.019 | [5] -0.038 | rosiglitazone -0.014 | [6] -0.023 | [7] 0.001 | saracatinib 0.07 | sotrastaurin 0.013 | alvocidib 0.013 | Tubastatin A -0.014 | [8] -0.014 | defactinib -0.033 | rucaparib -0.035 | [9] -0.026 | encorafenib -0.047 | [10] 0.007

DFFB (UniProt O76075)
Sequence of UniProt O76075 (O76075 whole entry, looked up): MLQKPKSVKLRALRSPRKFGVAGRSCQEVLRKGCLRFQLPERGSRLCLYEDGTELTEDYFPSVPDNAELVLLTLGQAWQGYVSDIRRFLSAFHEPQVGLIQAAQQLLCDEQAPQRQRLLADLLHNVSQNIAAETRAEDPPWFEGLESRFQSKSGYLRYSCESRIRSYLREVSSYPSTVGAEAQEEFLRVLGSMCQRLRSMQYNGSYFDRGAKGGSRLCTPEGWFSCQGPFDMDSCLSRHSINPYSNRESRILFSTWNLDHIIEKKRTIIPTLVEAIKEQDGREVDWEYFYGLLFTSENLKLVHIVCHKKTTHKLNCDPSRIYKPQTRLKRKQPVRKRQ
inactive: [1] 0.049 | volasertib 0.036 | [2] 0.104 | epoxomicin 0.039 | [3] -0.057 | [4] 0.028 | [5] -0.036 | rosiglitazone 0 | [6] -0.074 | [7] -0.01 | saracatinib 0.017 | sotrastaurin 0.052 | alvocidib -0.038 | Tubastatin A 0.07 | [8] 0.009 | defactinib 0.024 | rucaparib 0.049 | [9] -0.016 | encorafenib -0.019 | [10] 0.033

EIF2S3 (UniProt P41091)
Sequence of UniProt P41091 (P41091 whole entry, looked up): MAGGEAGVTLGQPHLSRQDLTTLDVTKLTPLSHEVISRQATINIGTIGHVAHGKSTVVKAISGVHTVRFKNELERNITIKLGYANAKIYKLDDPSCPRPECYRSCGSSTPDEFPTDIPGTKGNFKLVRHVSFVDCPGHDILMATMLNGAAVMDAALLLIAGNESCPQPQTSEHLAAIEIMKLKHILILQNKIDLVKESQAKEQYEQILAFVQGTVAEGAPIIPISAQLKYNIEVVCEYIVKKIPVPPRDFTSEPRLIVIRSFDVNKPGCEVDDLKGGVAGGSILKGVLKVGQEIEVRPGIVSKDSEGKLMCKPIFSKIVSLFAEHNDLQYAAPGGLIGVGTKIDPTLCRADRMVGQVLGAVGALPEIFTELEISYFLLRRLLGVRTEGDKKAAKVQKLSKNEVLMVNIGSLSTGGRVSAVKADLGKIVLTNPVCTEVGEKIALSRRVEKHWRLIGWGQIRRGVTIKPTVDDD
inactive: [1] 0.076 | volasertib 0.073 | [2] 0.026 | epoxomicin -0.144 | [3] 0.009 | [4] 0.055 | [5] -0.034 | rosiglitazone -0.02 | [6] 0.068 | [7] 0.049 | saracatinib -0.016 | sotrastaurin 0 | alvocidib 0.057 | Tubastatin A -0.006 | [8] -0.02 | defactinib 0.114 | rucaparib 0.124 | [9] 0.033 | encorafenib 0.04 | [10] -0.002

DNAH5 (UniProt Q8TE73)
inactive: [1] 0.042 | volasertib 0.01 | [2] -0.079 | epoxomicin -0.052 | [3] -0.015 | [4] -0.009 | [5] -0.031 | rosiglitazone -0.044 | [6] 0.029 | [7] 0.03 | saracatinib 0.058 | sotrastaurin 0.017 | alvocidib 0.044 | Tubastatin A 0.058 | [8] -0.057 | defactinib 0.015 | rucaparib -0.071 | [9] -0.099 | encorafenib -0.006 | [10] -0.072

EED, A0A5F9ZI63
inactive: [1] -0.052 | volasertib -0.055 | [2] -0.159 | epoxomicin -0.032 | [3] -0.001 | [4] 0.068 | [5] -0.099 | rosiglitazone 0.054 | [6] 0.045 | [7] 0.209 | saracatinib 0.008 | sotrastaurin -0.065 | alvocidib 0.037 | Tubastatin A -0.041 | [8] -0.057 | defactinib -0.04 | rucaparib 0.125 | [9] -0.052 | encorafenib 0.025 | [10] -0.05

DIP2A (UniProt Q14689)
Sequence of UniProt Q14689 (Q14689 whole entry, looked up): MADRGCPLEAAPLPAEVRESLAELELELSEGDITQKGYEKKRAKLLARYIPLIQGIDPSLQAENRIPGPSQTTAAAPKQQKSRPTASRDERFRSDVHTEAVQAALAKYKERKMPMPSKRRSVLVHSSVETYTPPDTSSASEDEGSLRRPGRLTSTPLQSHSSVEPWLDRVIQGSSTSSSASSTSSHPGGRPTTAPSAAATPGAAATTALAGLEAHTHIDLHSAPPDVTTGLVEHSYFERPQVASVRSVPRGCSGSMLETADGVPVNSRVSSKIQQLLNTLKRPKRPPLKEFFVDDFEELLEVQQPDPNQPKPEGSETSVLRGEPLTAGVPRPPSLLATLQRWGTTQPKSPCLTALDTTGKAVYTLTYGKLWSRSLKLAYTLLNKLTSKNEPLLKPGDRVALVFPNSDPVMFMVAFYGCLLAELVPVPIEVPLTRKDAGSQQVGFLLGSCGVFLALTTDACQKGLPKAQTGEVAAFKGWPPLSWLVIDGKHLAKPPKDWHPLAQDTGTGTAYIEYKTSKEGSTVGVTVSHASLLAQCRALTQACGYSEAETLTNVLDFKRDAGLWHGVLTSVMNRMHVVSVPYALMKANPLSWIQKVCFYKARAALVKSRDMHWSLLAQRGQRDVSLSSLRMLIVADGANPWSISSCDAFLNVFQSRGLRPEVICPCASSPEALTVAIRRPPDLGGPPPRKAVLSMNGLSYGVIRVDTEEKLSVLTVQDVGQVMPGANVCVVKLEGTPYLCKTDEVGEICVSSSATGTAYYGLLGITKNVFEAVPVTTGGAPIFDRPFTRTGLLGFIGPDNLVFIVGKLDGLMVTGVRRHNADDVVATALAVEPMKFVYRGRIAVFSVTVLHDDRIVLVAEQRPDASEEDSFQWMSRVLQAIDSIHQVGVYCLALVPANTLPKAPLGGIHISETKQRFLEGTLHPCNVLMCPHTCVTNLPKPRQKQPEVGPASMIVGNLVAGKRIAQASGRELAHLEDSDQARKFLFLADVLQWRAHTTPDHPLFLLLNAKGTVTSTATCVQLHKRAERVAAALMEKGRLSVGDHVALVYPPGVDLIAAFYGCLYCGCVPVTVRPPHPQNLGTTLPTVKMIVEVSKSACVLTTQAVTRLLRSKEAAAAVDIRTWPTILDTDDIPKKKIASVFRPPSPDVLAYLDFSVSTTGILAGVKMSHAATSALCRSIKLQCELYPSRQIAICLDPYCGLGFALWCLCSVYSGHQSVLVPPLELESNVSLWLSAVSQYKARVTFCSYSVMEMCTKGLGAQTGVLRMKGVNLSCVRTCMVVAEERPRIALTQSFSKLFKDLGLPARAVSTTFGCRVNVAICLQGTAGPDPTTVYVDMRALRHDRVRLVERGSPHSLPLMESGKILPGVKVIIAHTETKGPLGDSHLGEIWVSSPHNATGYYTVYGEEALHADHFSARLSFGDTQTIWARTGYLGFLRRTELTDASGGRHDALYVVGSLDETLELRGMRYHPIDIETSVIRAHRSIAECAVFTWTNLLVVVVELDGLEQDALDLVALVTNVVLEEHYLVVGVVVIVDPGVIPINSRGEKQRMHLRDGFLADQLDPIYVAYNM
inactive: [1] -0.065 | volasertib 0.026 | [2] -0.037 | epoxomicin -0.017 | [3] 0.037 | [4] -0.063 | [5] -0.041 | rosiglitazone -0.034 | [6] -0.045 | [7] 0.057 | saracatinib 0.082 | sotrastaurin 0.054 | alvocidib -0.095 | Tubastatin A -0.094 | [8] 0.034 | defactinib -0.059 | rucaparib 0.1 | [9] -0.009 | encorafenib 0 | [10] 0.077

DNAJB12 (UniProt Q9NXW2)
Sequence of UniProt Q9NXW2 (Q9NXW2 whole entry, looked up): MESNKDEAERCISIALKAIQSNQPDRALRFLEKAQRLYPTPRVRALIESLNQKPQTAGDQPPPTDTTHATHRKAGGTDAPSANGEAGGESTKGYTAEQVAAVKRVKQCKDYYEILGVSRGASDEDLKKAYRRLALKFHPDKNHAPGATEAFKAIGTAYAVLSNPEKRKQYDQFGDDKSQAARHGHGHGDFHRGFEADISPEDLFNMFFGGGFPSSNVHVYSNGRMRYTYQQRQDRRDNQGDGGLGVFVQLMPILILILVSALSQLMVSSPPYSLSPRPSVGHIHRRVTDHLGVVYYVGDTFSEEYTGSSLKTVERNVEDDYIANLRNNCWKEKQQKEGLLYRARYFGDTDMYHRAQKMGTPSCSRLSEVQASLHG
inactive: [1] -0.045 | volasertib -0.123 | [2] -0.033 | epoxomicin -0.003 | [3] -0.096 | [4] 0.024 | [5] 0.022 | rosiglitazone 0.023 | [6] 0.068 | [7] -0.081 | saracatinib 0.022 | sotrastaurin 0.068 | alvocidib -0.006 | Tubastatin A -0.006 | [8] 0.024 | defactinib -0.03 | rucaparib 0.079 | [9] -0.011 | encorafenib -0.018 | [10] -0.021
